Experiments:
Assay in all cases: log2 ratio of Biotin-Ahx-Ub-VS probe labelling (fragment/DMSO); higher = less target engagement (more negative = stronger competition), active = hit call of the paper (q ≤ 0.05, log2 ratio ≤ -1)
Conditions in all cases: compound concentration: 200 uM; treatment time: 3 h
USP19 = biological target: T1, USP19 (UniProt O94966)
T1 sequence (whole entry): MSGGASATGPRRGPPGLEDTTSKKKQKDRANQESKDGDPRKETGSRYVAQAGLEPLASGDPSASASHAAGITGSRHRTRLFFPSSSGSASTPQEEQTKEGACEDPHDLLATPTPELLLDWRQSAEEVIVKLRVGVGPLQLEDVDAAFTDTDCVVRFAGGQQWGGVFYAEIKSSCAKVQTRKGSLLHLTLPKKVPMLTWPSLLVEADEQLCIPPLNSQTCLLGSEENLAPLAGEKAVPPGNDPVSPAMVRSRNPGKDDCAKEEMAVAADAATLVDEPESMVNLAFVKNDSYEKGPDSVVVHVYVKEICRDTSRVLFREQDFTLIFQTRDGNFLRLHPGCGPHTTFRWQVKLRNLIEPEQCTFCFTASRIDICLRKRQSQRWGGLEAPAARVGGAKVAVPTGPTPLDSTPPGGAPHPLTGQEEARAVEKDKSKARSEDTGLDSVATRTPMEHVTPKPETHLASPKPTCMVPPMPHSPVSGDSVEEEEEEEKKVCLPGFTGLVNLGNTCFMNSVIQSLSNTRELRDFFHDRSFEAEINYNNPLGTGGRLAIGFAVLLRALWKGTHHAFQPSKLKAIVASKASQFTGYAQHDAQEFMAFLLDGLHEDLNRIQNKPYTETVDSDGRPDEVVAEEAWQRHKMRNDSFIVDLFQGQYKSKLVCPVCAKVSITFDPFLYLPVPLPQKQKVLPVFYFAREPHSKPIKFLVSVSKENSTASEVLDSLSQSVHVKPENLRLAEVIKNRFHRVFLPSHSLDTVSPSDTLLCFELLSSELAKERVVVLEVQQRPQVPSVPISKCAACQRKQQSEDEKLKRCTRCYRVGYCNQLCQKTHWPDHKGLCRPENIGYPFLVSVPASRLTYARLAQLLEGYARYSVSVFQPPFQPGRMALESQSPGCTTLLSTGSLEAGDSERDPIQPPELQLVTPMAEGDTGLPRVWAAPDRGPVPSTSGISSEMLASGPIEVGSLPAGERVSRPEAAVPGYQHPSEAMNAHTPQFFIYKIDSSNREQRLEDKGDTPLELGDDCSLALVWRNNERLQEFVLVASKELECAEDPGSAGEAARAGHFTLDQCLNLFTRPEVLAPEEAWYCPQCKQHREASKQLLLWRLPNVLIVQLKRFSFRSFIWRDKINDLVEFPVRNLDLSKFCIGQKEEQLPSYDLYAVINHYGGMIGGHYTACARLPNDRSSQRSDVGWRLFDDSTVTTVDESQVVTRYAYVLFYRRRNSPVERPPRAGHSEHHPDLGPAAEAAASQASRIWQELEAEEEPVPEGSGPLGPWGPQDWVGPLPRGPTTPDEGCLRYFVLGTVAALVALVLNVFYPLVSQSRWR
Procedure, shortened: (§1)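 Values give the average log2 ratio of fragment to vehicle, assessed by unpaired t-test on global-median-normalised Spectronaut label-free quantities. Proteins needed ≥2 unique peptides. HEK293T lysate (495 µg per sample) was treated in triplicate with fragment at 200 µM or vehicle for 3 h and then with Biotin-Ahx-Ub-VS at 0.5 µM final for 1 h. Labelled DUBs were NeutrAvidin-enriched, digested and run by diaPASEF LC-MS/MS.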

USP22 = biological target: T2, USP22 (UniProt Q9UPT9)
T2 sequence (whole entry): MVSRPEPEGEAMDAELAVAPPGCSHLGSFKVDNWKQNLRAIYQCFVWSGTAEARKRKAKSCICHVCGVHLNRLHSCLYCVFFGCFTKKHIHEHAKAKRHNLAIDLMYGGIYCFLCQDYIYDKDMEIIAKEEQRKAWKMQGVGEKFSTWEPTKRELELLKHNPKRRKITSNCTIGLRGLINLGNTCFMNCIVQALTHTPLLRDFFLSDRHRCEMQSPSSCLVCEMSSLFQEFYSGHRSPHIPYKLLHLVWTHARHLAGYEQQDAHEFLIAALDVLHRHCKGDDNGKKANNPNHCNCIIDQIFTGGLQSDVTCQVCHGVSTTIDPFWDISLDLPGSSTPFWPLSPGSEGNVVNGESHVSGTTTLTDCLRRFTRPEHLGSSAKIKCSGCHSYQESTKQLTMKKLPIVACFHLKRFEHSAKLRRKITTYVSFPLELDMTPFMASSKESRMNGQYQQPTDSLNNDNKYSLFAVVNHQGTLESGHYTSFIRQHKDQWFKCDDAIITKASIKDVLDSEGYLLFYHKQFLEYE
Procedure, shortened: as §1

USP24 = USP24 (UniProt Q9UPU5)
Procedure, shortened: as §1

USP25 = biological target: T3, USP25 (UniProt Q9UHP3)
T3 sequence (whole entry): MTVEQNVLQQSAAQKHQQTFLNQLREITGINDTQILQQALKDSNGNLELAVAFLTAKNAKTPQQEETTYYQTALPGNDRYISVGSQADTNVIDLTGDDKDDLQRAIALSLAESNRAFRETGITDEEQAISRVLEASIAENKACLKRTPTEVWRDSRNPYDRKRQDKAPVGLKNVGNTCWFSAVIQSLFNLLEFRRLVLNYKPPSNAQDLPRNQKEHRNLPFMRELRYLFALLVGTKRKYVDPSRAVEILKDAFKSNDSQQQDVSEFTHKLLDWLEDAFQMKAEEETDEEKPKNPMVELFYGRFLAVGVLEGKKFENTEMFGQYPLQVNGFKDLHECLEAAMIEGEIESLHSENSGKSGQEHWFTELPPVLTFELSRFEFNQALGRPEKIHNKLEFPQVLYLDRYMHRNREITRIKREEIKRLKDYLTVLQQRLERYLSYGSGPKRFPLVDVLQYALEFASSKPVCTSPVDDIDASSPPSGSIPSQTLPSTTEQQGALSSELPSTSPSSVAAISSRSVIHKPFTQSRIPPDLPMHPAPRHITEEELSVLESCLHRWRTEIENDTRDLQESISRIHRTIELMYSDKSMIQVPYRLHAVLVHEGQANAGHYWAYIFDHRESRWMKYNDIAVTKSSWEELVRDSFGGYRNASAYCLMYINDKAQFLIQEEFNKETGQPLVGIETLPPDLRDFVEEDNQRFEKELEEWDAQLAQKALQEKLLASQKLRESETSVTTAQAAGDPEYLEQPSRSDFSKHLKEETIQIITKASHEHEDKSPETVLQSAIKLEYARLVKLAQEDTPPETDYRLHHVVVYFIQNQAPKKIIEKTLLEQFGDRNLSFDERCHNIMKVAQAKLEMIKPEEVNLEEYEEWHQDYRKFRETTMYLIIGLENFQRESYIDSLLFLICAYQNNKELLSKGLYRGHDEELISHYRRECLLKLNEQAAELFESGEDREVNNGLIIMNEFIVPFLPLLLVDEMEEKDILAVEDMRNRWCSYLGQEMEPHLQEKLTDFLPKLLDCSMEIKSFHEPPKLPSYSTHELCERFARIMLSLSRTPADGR
Procedure, shortened: as §1

USP28 = biological target: T4, USP28 (UniProt Q96RU2)
T4 sequence (whole entry): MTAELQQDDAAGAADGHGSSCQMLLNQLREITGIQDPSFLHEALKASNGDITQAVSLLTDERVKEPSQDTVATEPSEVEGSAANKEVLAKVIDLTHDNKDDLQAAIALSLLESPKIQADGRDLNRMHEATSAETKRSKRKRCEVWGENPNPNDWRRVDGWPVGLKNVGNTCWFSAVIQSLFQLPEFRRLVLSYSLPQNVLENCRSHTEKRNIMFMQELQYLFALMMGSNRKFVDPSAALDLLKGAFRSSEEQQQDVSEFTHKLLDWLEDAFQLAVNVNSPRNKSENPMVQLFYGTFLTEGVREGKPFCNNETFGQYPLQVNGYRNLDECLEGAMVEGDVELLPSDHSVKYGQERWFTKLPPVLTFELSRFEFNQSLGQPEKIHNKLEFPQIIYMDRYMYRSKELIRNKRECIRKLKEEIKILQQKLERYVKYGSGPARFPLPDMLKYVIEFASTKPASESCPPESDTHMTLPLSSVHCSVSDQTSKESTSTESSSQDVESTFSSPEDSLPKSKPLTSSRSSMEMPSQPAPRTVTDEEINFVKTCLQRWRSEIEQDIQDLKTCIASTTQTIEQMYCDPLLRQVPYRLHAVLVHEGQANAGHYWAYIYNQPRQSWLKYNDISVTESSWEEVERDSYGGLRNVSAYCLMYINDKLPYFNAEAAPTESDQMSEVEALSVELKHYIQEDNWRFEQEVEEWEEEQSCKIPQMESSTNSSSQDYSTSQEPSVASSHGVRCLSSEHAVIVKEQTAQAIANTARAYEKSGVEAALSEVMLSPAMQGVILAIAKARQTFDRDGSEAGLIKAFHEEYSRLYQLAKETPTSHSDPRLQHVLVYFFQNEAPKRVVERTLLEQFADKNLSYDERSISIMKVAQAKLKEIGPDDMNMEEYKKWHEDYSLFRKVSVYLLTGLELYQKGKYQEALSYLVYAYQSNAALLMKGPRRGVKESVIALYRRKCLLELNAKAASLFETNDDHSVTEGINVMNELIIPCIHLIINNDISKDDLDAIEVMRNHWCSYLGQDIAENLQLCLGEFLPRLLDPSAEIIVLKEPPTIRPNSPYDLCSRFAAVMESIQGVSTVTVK
Procedure, shortened: as §1

Measured: log2 ratio of Biotin-Ahx-Ub-VS probe labelling

Chain of USP24 (Q9UPU5 whole entry): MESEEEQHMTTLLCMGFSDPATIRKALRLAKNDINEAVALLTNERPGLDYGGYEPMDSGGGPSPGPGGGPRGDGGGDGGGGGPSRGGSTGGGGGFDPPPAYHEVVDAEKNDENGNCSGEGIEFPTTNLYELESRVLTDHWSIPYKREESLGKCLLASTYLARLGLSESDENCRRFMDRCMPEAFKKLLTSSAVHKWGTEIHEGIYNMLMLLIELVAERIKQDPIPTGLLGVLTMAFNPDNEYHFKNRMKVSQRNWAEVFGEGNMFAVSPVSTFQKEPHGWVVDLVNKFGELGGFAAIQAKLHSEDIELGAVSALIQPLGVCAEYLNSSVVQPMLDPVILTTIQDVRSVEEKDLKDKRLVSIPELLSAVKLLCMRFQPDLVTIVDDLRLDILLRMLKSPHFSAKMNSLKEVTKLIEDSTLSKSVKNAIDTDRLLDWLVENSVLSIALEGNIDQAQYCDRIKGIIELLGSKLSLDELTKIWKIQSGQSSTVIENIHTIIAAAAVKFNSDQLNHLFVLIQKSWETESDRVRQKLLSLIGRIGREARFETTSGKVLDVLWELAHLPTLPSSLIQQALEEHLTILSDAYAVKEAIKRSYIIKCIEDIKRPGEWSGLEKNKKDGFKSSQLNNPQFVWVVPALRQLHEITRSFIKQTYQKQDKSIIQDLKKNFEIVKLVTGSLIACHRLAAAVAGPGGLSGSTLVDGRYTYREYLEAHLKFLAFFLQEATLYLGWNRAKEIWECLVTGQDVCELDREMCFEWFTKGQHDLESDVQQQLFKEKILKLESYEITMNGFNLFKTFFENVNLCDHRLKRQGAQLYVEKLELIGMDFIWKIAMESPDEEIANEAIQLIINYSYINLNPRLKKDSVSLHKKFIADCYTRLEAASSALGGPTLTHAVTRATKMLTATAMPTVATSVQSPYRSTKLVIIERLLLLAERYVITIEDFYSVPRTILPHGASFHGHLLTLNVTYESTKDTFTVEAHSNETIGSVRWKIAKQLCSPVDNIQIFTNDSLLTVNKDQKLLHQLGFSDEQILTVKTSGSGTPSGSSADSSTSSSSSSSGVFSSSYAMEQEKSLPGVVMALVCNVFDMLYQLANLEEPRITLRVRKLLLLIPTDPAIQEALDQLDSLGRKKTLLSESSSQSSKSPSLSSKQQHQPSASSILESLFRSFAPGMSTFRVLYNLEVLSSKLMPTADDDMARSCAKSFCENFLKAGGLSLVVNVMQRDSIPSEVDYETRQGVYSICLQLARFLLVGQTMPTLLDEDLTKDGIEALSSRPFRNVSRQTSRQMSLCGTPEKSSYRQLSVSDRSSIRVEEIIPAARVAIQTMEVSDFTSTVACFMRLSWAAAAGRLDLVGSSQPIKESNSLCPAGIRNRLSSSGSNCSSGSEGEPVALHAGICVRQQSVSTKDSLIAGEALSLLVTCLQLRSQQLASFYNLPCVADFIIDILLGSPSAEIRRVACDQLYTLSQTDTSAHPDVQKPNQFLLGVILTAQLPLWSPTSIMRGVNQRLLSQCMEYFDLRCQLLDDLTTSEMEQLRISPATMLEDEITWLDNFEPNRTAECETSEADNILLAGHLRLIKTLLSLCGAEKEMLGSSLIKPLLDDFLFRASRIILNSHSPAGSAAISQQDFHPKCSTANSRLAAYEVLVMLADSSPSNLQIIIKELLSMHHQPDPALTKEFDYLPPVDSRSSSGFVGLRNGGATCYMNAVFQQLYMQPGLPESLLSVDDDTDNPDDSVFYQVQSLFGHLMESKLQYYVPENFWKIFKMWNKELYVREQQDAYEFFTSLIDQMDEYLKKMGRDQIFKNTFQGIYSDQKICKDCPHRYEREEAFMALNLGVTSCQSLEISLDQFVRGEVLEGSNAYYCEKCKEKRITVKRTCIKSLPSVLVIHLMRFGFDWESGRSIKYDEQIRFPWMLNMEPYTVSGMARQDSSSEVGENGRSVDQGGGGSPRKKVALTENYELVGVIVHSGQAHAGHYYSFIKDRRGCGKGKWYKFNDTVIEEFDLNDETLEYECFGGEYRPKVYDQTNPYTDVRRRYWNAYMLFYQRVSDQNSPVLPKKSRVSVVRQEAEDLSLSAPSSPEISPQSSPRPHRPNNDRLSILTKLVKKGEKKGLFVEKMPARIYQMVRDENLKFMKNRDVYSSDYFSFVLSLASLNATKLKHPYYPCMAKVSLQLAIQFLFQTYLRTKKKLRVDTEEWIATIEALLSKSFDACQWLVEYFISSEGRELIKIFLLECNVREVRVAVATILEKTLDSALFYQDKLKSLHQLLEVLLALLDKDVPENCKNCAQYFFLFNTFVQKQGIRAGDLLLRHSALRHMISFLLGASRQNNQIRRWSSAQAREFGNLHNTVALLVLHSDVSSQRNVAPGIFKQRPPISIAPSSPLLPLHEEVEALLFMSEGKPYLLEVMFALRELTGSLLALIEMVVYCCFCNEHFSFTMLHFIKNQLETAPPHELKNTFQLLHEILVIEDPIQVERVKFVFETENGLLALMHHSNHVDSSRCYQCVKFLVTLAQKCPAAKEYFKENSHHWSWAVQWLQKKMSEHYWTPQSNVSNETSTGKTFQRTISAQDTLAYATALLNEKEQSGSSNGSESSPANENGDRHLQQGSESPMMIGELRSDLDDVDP

CCN(C(=O)CCl)C1CCS(=O)(=O)C1 (stereo not given)
inactive: USP19 0.00457 | USP22 -0.0368 | USP24 0.0946 | USP25 -0.0672 | USP28 -0.106

Reference: the supplement of paper PMC11732987, “Enantioselective OTUD7B fragment discovery through chemoproteomics screening and high-throughput optimisation” (Communications Chemistry, 2025)
